SMILES strings stand for the structures. In all, about 2,100 compounds went through this assay and about 670 (32%) were called active. Another 50% or so got no clear call; they are omitted. The list shows a part of the results. A number with no mark means an inactive call. Calls come from the whole dose curve; as a rule, active = well fitted inhibition curve with a large enough effect; inconclusive = small, poorly fitted or top-dose-only effect; inactive = no such curve, though single readings can be large or run the other way.

These results are taken from PubChem BioAssay AID1745847 (National Center for Advancing Translational Sciences (NCATS), 2022).
% is set by controls: 0 for no effect and ±100 for the full control effect; potency is the fitted concentration of half-maximal effect.

The assay in a line: CMV-Luciferase Counterscreen for Inhibitors of ATXN expression. Note: nearly all actives have a fitted effect of over 55% in size. Particulars: HEK-293 CMV-luciferase reporter, luminescence, 24 h; series mostly up to 57.5 µM; activity change, negative = inhibition: at the top concentration.
Turning to `Cc1cc(C)n(-c2nc(NCCN(C)C)c3c4c(sc3n2)COC(C)(C)C4)n1`, the activity change, negative = inhibition is -12.1% [at 11.4 µM]. As to `Cc1nnc(SC(C)C(=O)Nc2ccc(Cl)cn2)n1Cc1ccccc1` (configuration not stated), the “activity change, negative = inhibition” value is -4.16%. The same measure, in the same setting: in the case of `COc1ccc(-n2nc(C(=O)NCC(=O)Nc3cccc(Cl)c3)c3ccccc3c2=O)cc1OC` it was 11.4%.

With `O=C(/C=C/c1ccccc1Cl)c1ccccc(=O)c1O`, the “activity change, negative = inhibition” value is 33.6%. On the same count and under the same terms, in the case of `CC(C)=C1SC(N2CCN(c3ccc(C)c(Cl)c3)CC2)=NC1=O` it was 103% [at 11.4 µM].

With `CCOc1ccc(/C=C/[N+](=O)[O-])c2ccccc12`, the Potency is 15.8 µM (active). Consider `N#Cc1ccccc1NC(=O)C1SC(=Nc2ccccc2)C(C(=O)Nc2ccc(Cl)cc2)=C1N` (configuration not stated), for which the activity change, negative = inhibition is -20.6% [at 11.4 µM].

`COc1ccc(CNC(=O)CSc2nc(-c3ccccc3)cc(-c3cccs3)c2C#N)cc1`: the activity change, negative = inhibition was 16% [at 11.4 µM].

As for `O=[N+]([O-])c1ccc(C[n+]2cccc3ccc4cccnc4c32)cc1`, the Potency was 3.16 µM (active).

`COc1ccc(CN(C)C(=O)c2cccc(NC(=O)CC3SC(N4CCCCC4)=NC3=O)c2)c(OC)c1` (configuration not stated): the Potency was 10 µM (active). Same read-out and setting: the value for `Cc1cc(C)c2c(N)c3cccc(C)c3nc2n1` was 10 µM (active). As to `COc1ccc(CC(N)c2csc(NC(=O)c3cccc(OC(F)(F)F)c3)n2)cc1` (configuration not stated), the Potency is 28.2 µM (active). The same measure, in the same setting: the value for `c1cnc2c(c1)ccc1cccnc12` was 3.55 µM (active); that for `O=C(NCc1ccccc1)c1ccc(C(=O)N(C2CCCCC2)C2CCCCC2)cc1` was 31.6 µM (active); that for `O=C(NC1CCN(Cc2ccccc2)CC1)c1cccc(S(=O)(=O)Nc2ccc(SC(F)F)cc2)c1` was 14.1 µM (active). `Cc1csc(NC(=O)COCC(=O)O)c1-c1nc2ccccc2s1`: the “activity change, negative = inhibition” value is -1.27%. As for `COC(=O)c1ccc(Oc2nc(NC(C)C)nc(N(C)C)n2)cc1`, the activity change, negative = inhibition was -22.6% [at 11.4 µM]. As for `CCC1(O)C(=O)OCc2c1cc1n(c2=O)Cc2cc3cc(O)ccc3nc2-1` (configuration not stated), the Potency is 0.891 µM (active). Take `NC(=O)c1cccc(-c2ccnc3c2CC(C(=O)Nc2cccc(C(F)(F)F)c2)O3)c1` (configuration not stated): the Potency was 3.98 µM (active). As to `O=C(Nc1ccc(NC(=O)c2ccc(Cl)cc2Cl)cc1)c1cccs1`, the “activity change, negative = inhibition” value was -4.86%.

As for `CCC(=O)OC1(C(C)=O)CCC2C3CCC4=CC(=O)CCC4(C)C3CCC21C` (configuration not stated), the “activity change, negative = inhibition” value was -21.7%. `Cc1nc(N=C(N)N)nc2c(C)cccc12`: the “activity change, negative = inhibition” value was 17.6%. For `N#Cc1nc(Cc2cccc3ccccc23)oc1NCc1ccc(F)cc1`, the Potency is 12.6 µM (active).

Regarding `CCN(CC)CCNC(=O)c1ccc(NC(=O)c2ccccc2-c2ccc(C(F)(F)F)cc2)cc1`, the “activity change, negative = inhibition” value was -16.1%. `COc1ccc(C2CC(c3cccc(C(F)(F)F)c3)=NN2c2ccc(S(N)(=O)=O)cc2)cc1` (configuration not stated): the activity change, negative = inhibition is -28.1% [at 11.4 µM]. On to `COc1cccc(CN(C)C(=O)c2ccc(OCC(=O)Nc3cccc(C(F)(F)F)c3)c(OC)c2)c1`, for which the Potency is 7.08 µM (active). Consider `CCOc1ccccc1NC(=O)N1CCC(c2nc3ccccc3[nH]2)CC1`, for which the activity change, negative = inhibition was 28.9% [at 11.4 µM].

Consider `CCN(CC)CCn1c2ccccc2c2cnc(N)c(C#N)c21`, for which the activity change, negative = inhibition is -22.5% [at 11.4 µM]. `O=C(N/N=C/c1cc(Br)ccc1O)C(c1ccncc1)N1CCOCC1` (configuration not stated): the Potency was 10 µM (active). For the compound `CC(=O)NC(c1ccc(C(C)C)cc1)c1ccc2cccnc2c1O` (configuration not stated), the Potency was 1.26 µM (active).

For the compound `Cc1ccc(Nc2c(-c3ccccn3)nc3cccc(C)n23)cc1`, the Potency was 3.55 µM (active). On to `NC(=O)N/N=C/c1c(O)ccc2oc3c(c12)CCCC3`, for which the “activity change, negative = inhibition” value was 111%. With `COc1ccc(/C=C2\SC(=S)N(CCCC(=O)NNC(=O)c3ccccc3O)C2=O)cc1`, the Potency is 3.98 µM (active). Still for that read-out and setting: the value for `COc1cccc(/C=N/NC(=O)CSCC(=O)Nc2ccccc2)c1O` was 1.26 µM (active).

`Cc1ccc(/C=C2\SC(=S)N(CCCC(=O)NC3CCCC3)C2=O)cc1`: the Potency was 2.51 µM (active).

For `COc1ccccc1N(CC(=O)N/N=C(\C)c1ccccc1O)S(=O)(=O)c1ccc(C)cc1`, the Potency was 11.2 µM (active). On to `COc1ccc(-n2c(-c3ccc(Cl)cc3)c[n+]3c2CCCCC3)cc1`, for which the Potency was 12.6 µM (active). Still for that read-out and setting: in the case of `O=C(COc1nsnc1N1CCOCC1)N/N=C/c1ccccc1O` it was 11.2 µM (active).

As for `COc1cc2c3nnc(-c4ccc(F)cc4)c-3cn(Cc3ccccc3F)c2cc1OC`, the activity change, negative = inhibition is 65% [at 11.4 µM]. As to `COc1c(C)cccc1C(=O)Nc1ccc(N2CCN(C(=O)c3ccccc3C)CC2)cc1`, the Potency was 15.8 µM (active).

Turning to `COc1cccc(/C=C2/SC(=S)N(CCCC(=O)Nc3ccc(O)cc3)C2=O)c1`, the Potency is 3.16 µM (active). For `Cc1ccc(S(=O)(=O)Nc2cccc3cccnc23)c([N+](=O)[O-])c1`, the “activity change, negative = inhibition” value was 80.5%. Same read-out and setting: the value for `Cc1nc2ccccc2n1-c1nc(-c2ccco2)cc(C(F)(F)F)n1` was -23.8%; that for `C=CCn1c(COc2ccccc2)nnc1SCC(=O)N/N=C/c1cc(Cl)ccc1O` was -22.4%.

Take `CCOc1ccc(-c2c[n+]3c(n2-c2ccccc2)CCCCC3)cc1`: the Potency is 6.31 µM (active). For `N=c1c2c(n(Cc3cccc(Cl)c3)c3c1CCC3)CCCC2`, the Potency is 3.16 µM (active). On to `O=C1c2cccc3cc([N+](=O)[O-])cc(c23)C(=O)N1CCN1CCCC1`, for which the Potency was 0.794 µM (active). Turning to `Cc1ccccc1C(=O)N/N=C/c1ccc([N+](=O)[O-])s1`, the Potency is 11.2 µM (active). For the compound `Cc1ccc(OCC(O)Cn2c(=N)n(CCN3CCCCC3)c3ccccc32)cc1` (configuration not stated), the “activity change, negative = inhibition” value was -13.4%. Consider `CCc1ccc(NC(=O)COc2ccc(/C=C(/C#N)c3nc4ccccc4[nH]3)cc2OC)cc1`, for which the Potency was 3.55 µM (active). On the same count and under the same terms, in the case of `Cn1nnnc1Sc1ncnc2scc(-c3ccc[nH]3)c12` it was 20 µM (active); in that of `Cc1cc(C)cc(NS(=O)(=O)c2ccc3c(c2)c(=O)n(C)c(=O)n3C)c1`, 11.2 µM (active).

On to `CCOC(=O)c1sc2nc(CSc3ccccc3)nc(NCCN(C)C)c2c1C`, for which the “activity change, negative = inhibition” value is -27.1%. As to `Fc1ccc2[nH]c3c(NCc4ccccc4)ncnc3c2c1`, the Potency is 0.631 µM (active). The same measure, in the same setting: the value for `Fc1ccc2[nH]c3c(N4CCc5ccccc5C4)ncnc3c2c1` was 2.82 µM (active); that for `CCc1cc[n+](C2=C([O-])c3ccccc3C(=O)/C2=N\S(=O)(=O)c2cccs2)cc1` was 20 µM (active). Still for that read-out and setting: the value for `CN(C)CCOc1ccc(-c2c(-c3ccccc3)sc3ccccc23)cc1` was 22.4 µM (active).

For `CC(SC(C)C(=O)NN=Cc1cccc(Cl)c1)C(=O)NN=Cc1cccc(Cl)c1` (configuration not stated), the activity change, negative = inhibition is -24.3% [at 11.4 µM]. Take `CC1(C)c2[nH]c3ccccc3c2C[C@H]2C(=O)N(Cc3cccc(F)c3)C(=O)N21`: the Potency was 20 µM (active). On the same count and under the same terms, the value for `O=[N+]([O-])c1cc(Cl)c(O)c2ncccc12` was 8.91 µM (active); that for `CCN(CC)S(=O)(=O)c1cccc(C(=O)N/N=C(\C)c2ccc(O)cc2O)c1` was 4.47 µM (active). The same measure, in the same setting: in the case of `CC(=O)N1c2ccc(S(=O)(=O)N3CCC(C(=O)N4CCN(c5ccc(Cl)cc5)CC4)CC3)cc2CC1C` (configuration not stated) it was 7.94 µM (active); in that of `CNC(=O)c1sc(N2N=C3/C(=C/c4ccccc4)CCCC3C2c2ccccc2)nc1C` (configuration not stated), 7.94 µM (active); in that of `CCN(CC)c1ccc(/C=N/NC(=O)CNC(=O)C2COc3ccccc3O2)c(O)c1` (configuration not stated), 0.398 µM (active). `O=S(=O)(c1ccc(Cl)cc1)N1CCN(Cc2ccc(O)c3ncccc23)CC1`: the Potency was 8.91 µM (active). Consider `COc1ccc(CC(N)c2csc(NC(=O)c3ccccc3OC)n2)cc1` (configuration not stated), for which the “activity change, negative = inhibition” value was -21.7%. In the case of `O=C(CCN1CCN(c2ccccc2)CC1)N/N=C/c1ccccc1O`, the Potency is 0.501 µM (active).

For `Cc1nc(-c2c(C(F)(F)F)noc2-c2ccc(O)cc2O)cs1`, the Potency was 11.2 µM (active).

As for `O=C(Nc1nnc(C2CC2)o1)c1ccc(S(=O)(=O)N2CCCc3ccccc32)cc1`, the Potency was 7.08 µM (active). With `CN1CCN(c2nc(-c3ccccn3)nc3ccccc23)CC1`, the “activity change, negative = inhibition” value is -26.3%. Consider `O=S(=O)(Cc1cc(NCc2ccccc2)nc(-c2ccccn2)n1)c1ccccc1`, for which the “activity change, negative = inhibition” value was -28.9%. For `Cc1ccc(C)c(N2CCN(C(=O)CCCCCn3c(=S)[nH]c4ccc(N5CCOCC5)cc4c3=O)CC2)c1`, the Potency is 3.16 µM (active).

For `CC(C)CC(NC(=O)c1ccc(Cl)cc1)C(=O)OCC(=O)c1ccc2c(c1)NC(=O)CO2` (configuration not stated), the Potency is 22.4 µM (active). Still for that read-out and setting: the value for `Cc1cc(C)c(C(=O)/C=C/c2ccc(C(C)C)cc2)c(=O)[nH]1` was 8.91 µM (active).

For `O=C1/C(=C/c2ccncc2)CCC/C1=C\c1ccncc1`, the Potency is 8.91 µM (active). As to `CC(=O)Oc1ccc(C23c4ccccc4C2(OC(C)=O)c2cc(OC(C)=O)ccc23)cc1` (configuration not stated), the Potency was 25.1 µM (active). The same measure, in the same setting: in the case of `O=C(OCCN1C(=O)c2cccc3c(N4CCOCC4)ccc(c23)C1=O)c1ccccc1Cl` it was 15.8 µM (active); in that of `O=C(C1CCC(CNS(=O)(=O)c2cccs2)CC1)N1CCN(c2ccc(F)cc2)CC1` (configuration not stated), 4.47 µM (active); in that of `O=S(=O)(c1ccc2c(c1)OCCO2)N1CCC(c2nc3ccc(Cl)cc3[nH]2)CC1`, 3.98 µM (active). The same measure, in the same setting: in the case of `COc1cccc(/C=N/NC(=O)Cn2nc(C)c([N+](=O)[O-])c2C)c1O` it was 8.91 µM (active). Same read-out and setting: in the case of `C/C(=N\OCC(=O)N/N=C/c1ccccc1O)c1cccs1` it was 12.6 µM (active). With `O=C(CCCN1C(=O)/C(=C/c2ccccc2Cl)SC1=S)NNC(=O)c1ccc(Cl)cc1Cl`, the Potency was 2.82 µM (active). On to `Oc1ccc(Cl)c2cccnc12`, for which the “activity change, negative = inhibition” value was -22.2%.

On to `O=C(N/N=C/c1sc(N2CCOCC2)nc1-c1ccccc1)c1ccccc1O`, for which the Potency is 12.6 µM (active). On to `O=C(Nc1ccccc1N1CCN(C(=O)c2ccccc2)CC1)c1ccc(Br)o1`, for which the Potency was 28.2 µM (active).

Regarding `COc1cc([N+](=O)[O-])cc(/C=N/NC(=O)C(C)Nc2cccc3ccccc23)c1O` (configuration not stated), the activity change, negative = inhibition is 8.76% [at 11.4 µM]. As for `Cc1ccc(S(=O)(=O)N(Cc2ccccc2)c2ccccc2C(=O)NCc2ccco2)cc1`, the Potency is 22.4 µM (active).
